# From paper PMC7862700, “An all-to-all approach to the identification of sequence-specific readers for epigenetic DNA modifications on cytosine”
# Columns and labels:
# Assay in all cases: DAPPL (digital affinity profiling via proximity ligation, sequencing); 10 mM Tris-HCl pH 7.5, 50 mM NaCl, 1 mM DTT, 4% glycerol, room temperature, 30 min; GST-TFs on glutathione beads, 16-mer random dsDNA library, 0.1% formaldehyde crosslink after washing; high values mean tight binding
# FLI1 = target: T1, FLI1 (Homo sapiens, UniProt Q01543 1-452); details: protein: recombinant; tags: N-terminal GST; dsDNA, one strand shown
# T1 sequence: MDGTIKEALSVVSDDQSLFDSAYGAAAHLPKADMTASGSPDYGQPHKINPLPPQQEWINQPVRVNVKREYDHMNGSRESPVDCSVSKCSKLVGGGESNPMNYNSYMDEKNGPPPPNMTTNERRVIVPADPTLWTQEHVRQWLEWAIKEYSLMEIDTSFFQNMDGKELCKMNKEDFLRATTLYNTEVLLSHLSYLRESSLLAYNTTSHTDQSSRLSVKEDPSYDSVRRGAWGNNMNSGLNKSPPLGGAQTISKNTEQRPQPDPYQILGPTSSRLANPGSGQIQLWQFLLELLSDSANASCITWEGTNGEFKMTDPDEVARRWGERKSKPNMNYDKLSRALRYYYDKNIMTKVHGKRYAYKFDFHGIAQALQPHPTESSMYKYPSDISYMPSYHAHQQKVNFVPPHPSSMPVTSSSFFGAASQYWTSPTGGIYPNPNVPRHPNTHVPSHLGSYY
# Outline: (§1)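 GST fusions of human transcription factors were expressed in yeast and captured with glutathione beads. Once given DNA barcodes and pooled alongside a tag-only sample, they were incubated for 30 min at room temperature with 200 nmole of a random double-stranded 16-mer DNA library in Tris/NaCl/DTT/glycerol buffer, then washed, crosslinked (0.1% formaldehyde), proximity-ligated, PCR-amplified and sequenced on an Illumina NextSeq500. The binding signal of each hexamer is its read frequency for a factor divided by its frequency for the tag-only sample.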
# ELK1 = target: T2, ELK1 (Homo sapiens, UniProt P19419 1-428); details: protein: recombinant; tags: N-terminal GST; dsDNA, one strand shown
# T2 sequence: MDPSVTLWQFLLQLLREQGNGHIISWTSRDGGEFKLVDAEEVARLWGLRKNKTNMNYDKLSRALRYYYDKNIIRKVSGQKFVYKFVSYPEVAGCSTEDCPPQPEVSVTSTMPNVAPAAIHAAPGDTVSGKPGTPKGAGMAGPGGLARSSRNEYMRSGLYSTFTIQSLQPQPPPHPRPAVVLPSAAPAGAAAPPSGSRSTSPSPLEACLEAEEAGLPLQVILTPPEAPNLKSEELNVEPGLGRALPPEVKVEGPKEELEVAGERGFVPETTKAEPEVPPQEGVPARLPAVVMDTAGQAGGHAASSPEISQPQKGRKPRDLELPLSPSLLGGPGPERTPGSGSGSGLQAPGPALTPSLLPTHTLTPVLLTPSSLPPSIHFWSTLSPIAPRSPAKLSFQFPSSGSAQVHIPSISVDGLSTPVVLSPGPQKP
# Outline: as §1
# GABPA = target: T3, GABPA (Homo sapiens, UniProt Q06546 1-454); details: protein: recombinant; tags: N-terminal GST; dsDNA, one strand shown
# T3 sequence: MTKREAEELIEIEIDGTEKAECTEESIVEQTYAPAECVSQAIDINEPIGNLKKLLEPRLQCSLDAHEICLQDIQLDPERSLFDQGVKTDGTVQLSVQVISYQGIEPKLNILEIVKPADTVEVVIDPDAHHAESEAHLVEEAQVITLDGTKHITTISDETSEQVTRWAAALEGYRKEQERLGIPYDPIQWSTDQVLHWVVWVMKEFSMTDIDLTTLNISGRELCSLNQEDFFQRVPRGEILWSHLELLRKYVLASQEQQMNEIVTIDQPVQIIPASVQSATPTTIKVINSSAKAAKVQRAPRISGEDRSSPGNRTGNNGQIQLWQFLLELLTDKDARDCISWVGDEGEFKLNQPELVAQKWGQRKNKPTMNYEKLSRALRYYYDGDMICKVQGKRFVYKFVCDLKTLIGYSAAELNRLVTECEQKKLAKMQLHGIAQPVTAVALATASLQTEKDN
# Outline: as §1
# ERG = target: T4, ERG (Homo sapiens, UniProt P11308 1-479); details: protein: recombinant; tags: N-terminal GST; dsDNA, one strand shown
# T4 sequence: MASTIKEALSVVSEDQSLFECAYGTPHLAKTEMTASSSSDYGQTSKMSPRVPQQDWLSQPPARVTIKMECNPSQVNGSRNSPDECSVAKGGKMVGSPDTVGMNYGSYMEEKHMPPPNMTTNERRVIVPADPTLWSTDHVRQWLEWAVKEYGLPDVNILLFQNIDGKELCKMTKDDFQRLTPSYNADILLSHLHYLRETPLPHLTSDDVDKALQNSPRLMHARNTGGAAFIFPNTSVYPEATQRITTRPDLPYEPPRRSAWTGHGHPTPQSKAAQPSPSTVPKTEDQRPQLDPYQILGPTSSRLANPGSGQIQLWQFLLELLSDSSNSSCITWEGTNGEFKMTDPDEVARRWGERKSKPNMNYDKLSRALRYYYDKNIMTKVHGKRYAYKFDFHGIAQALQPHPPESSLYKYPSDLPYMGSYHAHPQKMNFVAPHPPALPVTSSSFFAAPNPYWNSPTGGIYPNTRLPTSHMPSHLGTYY
# Outline: as §1
# ELF1 = ELF1 (Homo sapiens, UniProt P32519 1-619); details: protein: recombinant; tags: N-terminal GST; dsDNA, one strand shown
# Outline: as §1
# EHF = target: T5, EHF (Homo sapiens, UniProt Q9NZC4 1-300); details: protein: recombinant; tags: N-terminal GST; dsDNA, one strand shown
# T5 sequence: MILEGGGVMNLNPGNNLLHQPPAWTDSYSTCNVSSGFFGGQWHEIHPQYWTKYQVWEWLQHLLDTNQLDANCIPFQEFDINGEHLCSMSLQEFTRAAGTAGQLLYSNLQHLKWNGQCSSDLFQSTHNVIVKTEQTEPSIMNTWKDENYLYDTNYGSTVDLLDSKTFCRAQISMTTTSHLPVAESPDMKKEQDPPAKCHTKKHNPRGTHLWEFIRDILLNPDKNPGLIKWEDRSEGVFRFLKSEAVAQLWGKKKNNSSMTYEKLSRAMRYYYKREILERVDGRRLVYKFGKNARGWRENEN
# Outline: as §1
# SPI1 = SPI1 (Homo sapiens, UniProt P17947 1-270); details: protein: recombinant; tags: N-terminal GST; dsDNA, one strand shown
# Outline: as §1
# SPIB = SPIB (Homo sapiens, UniProt Q01892 1-262); details: protein: recombinant; tags: N-terminal GST; dsDNA, one strand shown
# Outline: as §1
# ELK3 = target: T6, ELK3 (Homo sapiens, UniProt P41970 1-407); details: protein: recombinant; tags: N-terminal GST; dsDNA, one strand shown
# T6 sequence: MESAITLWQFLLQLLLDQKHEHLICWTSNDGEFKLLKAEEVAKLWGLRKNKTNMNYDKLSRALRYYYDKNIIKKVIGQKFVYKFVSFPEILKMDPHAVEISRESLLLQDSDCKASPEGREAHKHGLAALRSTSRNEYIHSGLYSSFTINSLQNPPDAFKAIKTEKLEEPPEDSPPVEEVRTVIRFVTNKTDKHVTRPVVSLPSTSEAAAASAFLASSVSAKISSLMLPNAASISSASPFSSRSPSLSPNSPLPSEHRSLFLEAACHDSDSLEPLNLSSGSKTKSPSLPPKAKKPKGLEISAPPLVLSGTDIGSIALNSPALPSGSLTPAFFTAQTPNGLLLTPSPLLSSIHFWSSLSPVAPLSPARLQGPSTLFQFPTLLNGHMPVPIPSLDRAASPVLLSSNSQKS
# Outline: as §1
# FEV = target: T7, FEV (Homo sapiens, UniProt Q99581 1-238); details: protein: recombinant; tags: N-terminal GST; dsDNA, one strand shown
# T7 sequence: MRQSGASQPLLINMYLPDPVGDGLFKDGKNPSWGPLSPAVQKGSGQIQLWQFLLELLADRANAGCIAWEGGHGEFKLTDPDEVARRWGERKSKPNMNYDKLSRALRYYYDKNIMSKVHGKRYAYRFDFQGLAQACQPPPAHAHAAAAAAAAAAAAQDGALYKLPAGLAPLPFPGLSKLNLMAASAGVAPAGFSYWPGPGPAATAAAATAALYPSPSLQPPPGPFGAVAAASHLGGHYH
# Outline: as §1
# ETV5 = ETV5 (Homo sapiens, UniProt P41161 1-510); details: protein: recombinant; tags: N-terminal GST; dsDNA, one strand shown
# Outline: as §1
# HSF1 = HSF1 (Homo sapiens, UniProt Q00613 1-529); details: protein: recombinant; tags: N-terminal GST; chain copies: 3; dsDNA, one strand shown
# Outline: as §1
# SPIC = target: T8, SPIC (Homo sapiens, UniProt Q8N5J4 1-248); details: protein: recombinant; tags: N-terminal GST; dsDNA, one strand shown
# T8 sequence: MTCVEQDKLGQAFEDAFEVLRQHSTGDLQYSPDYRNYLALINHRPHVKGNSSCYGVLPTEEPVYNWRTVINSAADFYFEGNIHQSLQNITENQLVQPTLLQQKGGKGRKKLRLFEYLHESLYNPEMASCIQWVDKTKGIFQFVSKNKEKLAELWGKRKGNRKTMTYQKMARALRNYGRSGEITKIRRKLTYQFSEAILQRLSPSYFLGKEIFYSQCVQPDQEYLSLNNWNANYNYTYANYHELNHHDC
# Outline: as §1
# ELF4 = ELF4 (Homo sapiens, UniProt Q99607 1-663); details: protein: recombinant; tags: N-terminal GST; dsDNA, one strand shown
# Outline: as §1
# ELK4 = target: T9, ELK4 (Homo sapiens, UniProt P28324-2 1-405); details: protein: recombinant; tags: N-terminal GST; dsDNA, one strand shown
# T9 sequence: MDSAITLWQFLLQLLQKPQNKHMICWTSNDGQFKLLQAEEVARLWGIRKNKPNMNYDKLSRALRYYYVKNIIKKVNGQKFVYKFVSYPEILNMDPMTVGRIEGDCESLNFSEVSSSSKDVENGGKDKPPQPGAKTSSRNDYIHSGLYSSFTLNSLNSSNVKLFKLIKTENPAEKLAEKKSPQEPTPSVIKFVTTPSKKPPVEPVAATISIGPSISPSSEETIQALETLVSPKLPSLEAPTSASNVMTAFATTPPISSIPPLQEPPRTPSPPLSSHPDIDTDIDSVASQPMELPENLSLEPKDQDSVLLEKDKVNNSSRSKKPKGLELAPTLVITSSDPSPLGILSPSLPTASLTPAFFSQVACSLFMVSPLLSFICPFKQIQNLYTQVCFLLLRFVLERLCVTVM
# Outline: as §1
# ETV2 = target: T10, ETV2 (Homo sapiens, UniProt O00321 1-342); details: protein: recombinant; tags: N-terminal GST; dsDNA, one strand shown
# T10 sequence: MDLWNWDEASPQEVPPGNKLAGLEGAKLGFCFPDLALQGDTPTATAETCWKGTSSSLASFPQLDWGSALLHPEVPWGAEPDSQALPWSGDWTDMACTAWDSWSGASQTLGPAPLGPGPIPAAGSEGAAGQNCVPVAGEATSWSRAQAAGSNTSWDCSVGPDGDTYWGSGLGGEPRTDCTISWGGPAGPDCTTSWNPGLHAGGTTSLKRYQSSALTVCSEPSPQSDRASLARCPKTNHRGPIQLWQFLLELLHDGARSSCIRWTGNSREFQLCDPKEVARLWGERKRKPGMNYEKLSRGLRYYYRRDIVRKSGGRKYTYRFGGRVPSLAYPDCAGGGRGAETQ
# Outline: as §1
# ELF3 = target: T11, ELF3 (Homo sapiens, UniProt P78545 1-371); details: protein: recombinant; tags: N-terminal GST; dsDNA, one strand shown
# T11 sequence: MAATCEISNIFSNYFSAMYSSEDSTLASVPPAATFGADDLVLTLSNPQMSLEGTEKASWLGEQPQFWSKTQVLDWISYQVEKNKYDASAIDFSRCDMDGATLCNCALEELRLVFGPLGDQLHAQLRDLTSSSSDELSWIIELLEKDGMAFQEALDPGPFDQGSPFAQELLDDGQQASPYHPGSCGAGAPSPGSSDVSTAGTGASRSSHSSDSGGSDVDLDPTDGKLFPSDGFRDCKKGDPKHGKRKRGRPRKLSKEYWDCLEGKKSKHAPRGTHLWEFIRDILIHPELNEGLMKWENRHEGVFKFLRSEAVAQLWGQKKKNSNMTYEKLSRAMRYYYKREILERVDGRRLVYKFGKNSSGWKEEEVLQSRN
# Outline: as §1
# CRX = CRX (Homo sapiens, UniProt O43186 1-299); details: protein: recombinant; tags: N-terminal GST; dsDNA, one strand shown
# Outline: as §1
# ETV1 = ETV1 (Homo sapiens, UniProt P50549 1-477); details: protein: recombinant; tags: N-terminal GST; dsDNA, one strand shown
# Outline: as §1
# Chain of HSF1 (Q00613 whole entry): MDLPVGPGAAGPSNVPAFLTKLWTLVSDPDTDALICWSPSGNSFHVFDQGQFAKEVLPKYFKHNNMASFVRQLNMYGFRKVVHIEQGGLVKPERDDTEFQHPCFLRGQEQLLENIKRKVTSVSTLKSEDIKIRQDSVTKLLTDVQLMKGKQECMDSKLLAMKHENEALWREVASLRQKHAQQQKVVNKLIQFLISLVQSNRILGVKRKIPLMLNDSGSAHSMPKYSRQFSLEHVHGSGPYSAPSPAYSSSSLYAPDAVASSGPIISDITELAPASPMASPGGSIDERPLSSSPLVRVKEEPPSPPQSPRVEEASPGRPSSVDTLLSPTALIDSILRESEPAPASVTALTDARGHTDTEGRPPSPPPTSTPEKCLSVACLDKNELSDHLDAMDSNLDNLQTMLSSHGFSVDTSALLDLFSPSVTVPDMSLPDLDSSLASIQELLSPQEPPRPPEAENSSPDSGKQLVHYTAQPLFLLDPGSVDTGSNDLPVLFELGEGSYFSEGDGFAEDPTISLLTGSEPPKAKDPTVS
# Chain of ELF4 (Q99607 whole entry): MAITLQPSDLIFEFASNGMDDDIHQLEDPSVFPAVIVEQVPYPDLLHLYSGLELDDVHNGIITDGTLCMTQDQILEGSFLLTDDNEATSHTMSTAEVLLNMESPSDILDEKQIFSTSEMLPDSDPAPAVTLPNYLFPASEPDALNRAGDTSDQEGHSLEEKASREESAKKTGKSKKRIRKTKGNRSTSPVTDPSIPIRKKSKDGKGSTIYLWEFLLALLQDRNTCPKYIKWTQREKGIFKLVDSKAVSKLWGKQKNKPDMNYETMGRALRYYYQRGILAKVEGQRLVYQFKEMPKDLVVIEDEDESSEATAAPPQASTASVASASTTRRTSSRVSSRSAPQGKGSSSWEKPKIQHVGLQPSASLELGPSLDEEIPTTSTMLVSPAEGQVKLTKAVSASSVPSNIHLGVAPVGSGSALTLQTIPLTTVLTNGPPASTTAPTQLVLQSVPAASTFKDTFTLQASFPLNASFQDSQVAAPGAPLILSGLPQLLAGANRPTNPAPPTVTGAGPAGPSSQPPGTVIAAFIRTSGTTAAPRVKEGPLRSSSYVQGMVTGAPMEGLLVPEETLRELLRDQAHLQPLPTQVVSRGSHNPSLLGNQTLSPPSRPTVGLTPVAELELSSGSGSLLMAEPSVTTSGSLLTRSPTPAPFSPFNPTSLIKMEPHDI
# Chain of ELF1 (P32519 whole entry): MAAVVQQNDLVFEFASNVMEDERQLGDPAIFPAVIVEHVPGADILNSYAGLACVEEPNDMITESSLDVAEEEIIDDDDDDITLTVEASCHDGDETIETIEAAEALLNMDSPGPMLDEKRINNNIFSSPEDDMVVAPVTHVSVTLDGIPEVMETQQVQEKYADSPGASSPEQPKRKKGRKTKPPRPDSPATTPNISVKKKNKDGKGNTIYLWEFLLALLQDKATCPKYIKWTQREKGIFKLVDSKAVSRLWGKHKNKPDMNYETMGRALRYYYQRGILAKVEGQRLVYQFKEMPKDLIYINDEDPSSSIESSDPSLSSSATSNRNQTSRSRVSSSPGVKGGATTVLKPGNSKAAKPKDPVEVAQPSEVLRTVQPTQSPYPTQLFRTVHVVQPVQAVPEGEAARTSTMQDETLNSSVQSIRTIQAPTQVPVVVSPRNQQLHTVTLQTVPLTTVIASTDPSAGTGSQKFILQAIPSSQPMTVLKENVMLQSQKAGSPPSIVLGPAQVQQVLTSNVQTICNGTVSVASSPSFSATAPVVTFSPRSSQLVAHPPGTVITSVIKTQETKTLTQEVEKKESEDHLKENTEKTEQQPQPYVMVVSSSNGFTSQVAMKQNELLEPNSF
# Chain of CRX (O43186 whole entry): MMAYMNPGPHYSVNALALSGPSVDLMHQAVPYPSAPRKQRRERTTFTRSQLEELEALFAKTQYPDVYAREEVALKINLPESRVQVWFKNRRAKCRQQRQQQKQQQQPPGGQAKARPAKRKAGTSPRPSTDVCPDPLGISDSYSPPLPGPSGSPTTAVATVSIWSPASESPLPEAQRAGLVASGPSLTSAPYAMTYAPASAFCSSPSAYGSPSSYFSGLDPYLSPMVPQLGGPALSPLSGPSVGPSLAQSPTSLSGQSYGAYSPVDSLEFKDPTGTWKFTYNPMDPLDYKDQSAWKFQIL
# Chain of SPIB (Q01892 whole entry): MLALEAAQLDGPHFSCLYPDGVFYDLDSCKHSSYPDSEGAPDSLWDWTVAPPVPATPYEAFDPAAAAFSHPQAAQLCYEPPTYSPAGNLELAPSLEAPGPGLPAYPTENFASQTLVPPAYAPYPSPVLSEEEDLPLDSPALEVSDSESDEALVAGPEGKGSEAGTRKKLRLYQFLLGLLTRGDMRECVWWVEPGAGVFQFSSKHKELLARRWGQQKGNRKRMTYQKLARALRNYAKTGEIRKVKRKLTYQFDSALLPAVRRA
# Chain of ETV5 (P41161 whole entry): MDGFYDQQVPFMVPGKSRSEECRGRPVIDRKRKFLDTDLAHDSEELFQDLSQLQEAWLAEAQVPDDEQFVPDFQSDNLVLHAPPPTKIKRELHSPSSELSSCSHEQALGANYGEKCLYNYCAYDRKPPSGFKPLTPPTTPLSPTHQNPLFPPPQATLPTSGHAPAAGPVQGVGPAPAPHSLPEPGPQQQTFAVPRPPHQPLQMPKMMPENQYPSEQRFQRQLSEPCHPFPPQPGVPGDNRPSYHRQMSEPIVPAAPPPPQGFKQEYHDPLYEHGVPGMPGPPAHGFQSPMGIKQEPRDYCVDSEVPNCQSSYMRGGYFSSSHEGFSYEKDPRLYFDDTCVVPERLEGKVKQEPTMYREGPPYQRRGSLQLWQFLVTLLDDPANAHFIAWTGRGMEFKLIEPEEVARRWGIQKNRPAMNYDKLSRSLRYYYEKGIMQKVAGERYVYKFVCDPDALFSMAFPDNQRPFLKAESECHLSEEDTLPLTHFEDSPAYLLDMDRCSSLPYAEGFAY
# Chain of ETV1 (P50549 whole entry): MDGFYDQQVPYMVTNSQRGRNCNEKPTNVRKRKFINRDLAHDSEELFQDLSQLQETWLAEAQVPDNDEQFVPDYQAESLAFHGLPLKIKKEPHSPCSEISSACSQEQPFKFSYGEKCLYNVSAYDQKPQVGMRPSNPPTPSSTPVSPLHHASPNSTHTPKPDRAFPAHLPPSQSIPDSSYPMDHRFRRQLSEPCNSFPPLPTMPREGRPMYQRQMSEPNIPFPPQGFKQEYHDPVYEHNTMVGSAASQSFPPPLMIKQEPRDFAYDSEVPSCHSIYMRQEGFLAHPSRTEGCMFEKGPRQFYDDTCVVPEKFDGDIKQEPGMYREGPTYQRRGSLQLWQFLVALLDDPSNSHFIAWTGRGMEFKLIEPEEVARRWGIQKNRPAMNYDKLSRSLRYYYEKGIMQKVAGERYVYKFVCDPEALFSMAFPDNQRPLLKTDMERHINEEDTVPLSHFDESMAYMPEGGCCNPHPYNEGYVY
sequence,measurement,setting,value
CGTATA,binding signal,FLI1,"1.12 fold enrichment (6-mer frequency, TF over GST control)"
same,binding signal,ELK1,"1.23 fold enrichment (6-mer frequency, TF over GST control)"
same,binding signal,GABPA,"1.17 fold enrichment (6-mer frequency, TF over GST control)"
same,binding signal,ERG,"1.11 fold enrichment (6-mer frequency, TF over GST control)"
same,binding signal,ELF1,"1.11 fold enrichment (6-mer frequency, TF over GST control)"
same,binding signal,EHF,"1.09 fold enrichment (6-mer frequency, TF over GST control)"
same,binding signal,SPI1,"1.13 fold enrichment (6-mer frequency, TF over GST control)"
same,binding signal,SPIB,"1.25 fold enrichment (6-mer frequency, TF over GST control)"
same,binding signal,ELK3,"1.16 fold enrichment (6-mer frequency, TF over GST control)"
same,binding signal,FEV,"1.04 fold enrichment (6-mer frequency, TF over GST control)"
same,binding signal,ETV5,"1.15 fold enrichment (6-mer frequency, TF over GST control)"
same,binding signal,HSF1,"1.03 fold enrichment (6-mer frequency, TF over GST control)"
same,binding signal,SPIC,"1.19 fold enrichment (6-mer frequency, TF over GST control)"
same,binding signal,ELF4,"1.13 fold enrichment (6-mer frequency, TF over GST control)"
same,binding signal,ELK4,"1.07 fold enrichment (6-mer frequency, TF over GST control)"
same,binding signal,ETV2,"1.12 fold enrichment (6-mer frequency, TF over GST control)"
same,binding signal,ELF3,"1.24 fold enrichment (6-mer frequency, TF over GST control)"
same,binding signal,CRX,"1.07 fold enrichment (6-mer frequency, TF over GST control)"
same,binding signal,ETV1,"1.19 fold enrichment (6-mer frequency, TF over GST control)"
